# Assay results as given in PubChem BioAssay.
# Activity calls are given as the source filed them. Unless noted, no rule for the calls is given here.
# Key:
# [1] = system: Wnt5a (protein binding on small-molecule microarray); assay: small molecules binding Wnt5a protein – biophysical, small-molecule microarray, 635/667 nm fluorescence, primary screen (AID 1142); settings: 635 nm fluorescence, higher = more signal;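 also: fluorescence read at 667 nm with signal to noise per printed feature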
# [2] = ATP-based viability of Huh7 replicon cells – cell-based, CellTiter-Glo luminescence, basal, 48 h, cytotoxicity control for HCV replication inhibitor project, primary screen (AID 1143); settings: higher = more signal, called active from +8 up or from −8 down;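 also: Huh7 hepatoma cells carrying a hepatitis C replication reporter with no stimulus; test concentration not given here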
# [3] = Pseudomonas biofilm growth suppression – PAO1 strain, BacTiter-Glo luminescence, LB-PBS, primary screen (AID 1144); settings: P. aeruginosa PAO1 biofilm, 12 h, higher = more signal
# [4] = basal CRE-LacZ reporter activity in PC12 – cell-based, unstimulated, primary screen (AID 1145); settings: no forskolin, luminescence, 4.5 h, higher = more signal, called active from +8 up or from −8 down
# [5] = forskolin-driven CRE-LacZ activity in PC12 – cell-based, CRE-LacZ reporter, forskolin-stimulated, primary screen (AID 1146); settings: luminescence, 4.5 h, higher = more signal, called active from +8 up or from −8 down;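 also: PC12 cells with 6xCRE LacZ reporter stimulated by forskolin 10 µM; beta-galactosidase reporter signal reflecting CREB driven transcription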
# [6] = molecular target: Streptavidin (Streptomyces avidinii) (UniProt P22629); assay: compounds binding control protein streptavidin – biophysical, small-molecule microarray, 635/667 nm fluorescence, artefact control for SMM compound annotation, primary screen (AID 1147); settings: higher = more signal;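 also: signal reflects streptavidin binding to arrayed compounds as a control protein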
# [7] = probe aInhba binding on compound microarray – biochemical, small-molecule microarray, 635/667 nm fluorescence, primary screen (AID 1148); settings: higher = more signal;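 also: score merges 667nm spot fluorescence with signal-to-noise for antibody binding to printed compounds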
# Torsin-1A (Homo sapiens) [8] = molecular target: Torsin-1A (Homo sapiens) (UniProt O14656); assay: TOR1A wild-type binding on microarray – cell lysate, small-molecule microarray, lysate, 635/667 nm, primary screen (AID 1149); settings: COS7 hTOR1A-WT lysate, 635 nm fluorescence, higher = more signal
# Torsin-1A (Homo sapiens) [9] = molecular target: Torsin-1A (Homo sapiens) (UniProt O14656); assay: torsin A mutant lysate binding on microarrays – cell lysate, small-molecule microarray, COS7 lysate, 635/667 nm fluorescence, primary screen (AID 1150); settings: COS7 hTOR1A mutant lysate, 635 nm fluorescence, higher = more signal;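 also: score pools 667 nm emission and signal to noise measuring lysate protein binding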
# [10] = system: Sonic hedgehog protein (Shh); assay: Sonic hedgehog microarray binding compounds – biochemical, small-molecule microarray, 635/667 nm fluorescence, primary screen (AID 1151); settings: 635 nm fluorescence, higher = more signal;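 also: Shh protein binding to compounds spotted on small-molecule microarray slides; score combines spot fluorescence intensity with signal-to-noise across triplicate slides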
# [11] = optical density shifts of acrAB sulA E. coli – strain DRC41, OD650, 48 h, E. coli filamentation inducer project, primary screen (AID 1152); settings: higher = more signal, called active from +8 up or from −8 down;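 also: E. coli MC1000 strain DRC41 lacking acrAB efflux pump and sulA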
# [12] = probe aLefty1 binding on compound microarray – biochemical, small-molecule microarray, 635/667 nm fluorescence, primary screen (AID 1153); settings: higher = more signal;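 also: score merges spot fluorescence with signal-to-noise ratio from the scanned slide images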
# [13] = plasmodial surface anion channel blockers, osmotic lysis – cell-based, P. falciparum Indochina, OD700, 1 h, primary screen (AID 1154); settings: P. falciparum Indochina infected RBC osmotic lysis, higher = more signal, called active from +8 up or from −8 down
# [14] = plasmodial surface anion channel blockers, osmotic lysis – cell-based, P. falciparum Indochina, OD700, 2 h, primary screen (AID 1155);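 also: lysis reports solute entry through the parasite surface anion channel PSAC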; settings: P. falciparum Indochina infected erythrocytes, higher = more signal, called active from +8 up or from −8 down
# [15] = changes in parasitized red cell lysis, either direction – P. falciparum Indochina, OD700, 3 h, PSAC antagonist project, primary screen (AID 1156); settings: P. falciparum-infected erythrocytes, osmotic lysis, higher = more signal, called active from +8 up or from −8 down
# [16] = plasmodial surface anion channel blockers, osmotic lysis – cell-based, P. falciparum Indochina, OD700, 18 h, primary screen (AID 1157); settings: P. falciparum Indochina infected erythrocytes, osmotic lysis OD700, 18 h; higher = more signal, called active from +8 up or from −8 down
# [17] = S6 kinase pathway phospho-S6 level changes – cell-based, A549, cytoblot, luminescence, serum-stimulated, primary screen (AID 1158); settings: 5 h, higher = more signal;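 also: serum-stimulated A549 lung adenocarcinoma cells; signal is phosphorylated S6 detected by cytoblot immunostaining with HRP secondary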
# [18] = molecular target: NADPH oxidase 2 (Homo sapiens) (UniProt P04839); assay: compounds shifting NOX2 Amplex Red fluorescence – cell-based, HEK293-NOX2, PMA-stimulated, NOX inhibitor project, primary screen (AID 1159); settings: 45 min, higher = more signal, called active from +8 up or from −8 down; also: test concentration not given here
# [19] = molecular target: NADPH oxidase 4 (Homo sapiens) (UniProt Q9NPH5); assay: compounds shifting NOX4 Amplex Red fluorescence – cell-based, HEK293-NOX4, tetracycline-induced, NOX inhibitor project, primary screen (AID 1160); settings: HEK293-NOX4, Amplex Red H2O2 fluorescence, 45 min; higher = more signal, called active from +8 up or from −8 down
# [20] = molecular target: NADPH oxidase 5 (Homo sapiens) (UniProt Q96PH1); assay: compounds shifting NOX5 Amplex Red fluorescence – cell-based, HEK293-NOX5, NOX inhibitor project, primary screen (AID 1161); settings: HEK293-NOX5, ionomycin, 45 min, higher = more signal
# Chain of NADPH oxidase 5 (Homo sapiens) (Q96PH1 whole entry, looked up): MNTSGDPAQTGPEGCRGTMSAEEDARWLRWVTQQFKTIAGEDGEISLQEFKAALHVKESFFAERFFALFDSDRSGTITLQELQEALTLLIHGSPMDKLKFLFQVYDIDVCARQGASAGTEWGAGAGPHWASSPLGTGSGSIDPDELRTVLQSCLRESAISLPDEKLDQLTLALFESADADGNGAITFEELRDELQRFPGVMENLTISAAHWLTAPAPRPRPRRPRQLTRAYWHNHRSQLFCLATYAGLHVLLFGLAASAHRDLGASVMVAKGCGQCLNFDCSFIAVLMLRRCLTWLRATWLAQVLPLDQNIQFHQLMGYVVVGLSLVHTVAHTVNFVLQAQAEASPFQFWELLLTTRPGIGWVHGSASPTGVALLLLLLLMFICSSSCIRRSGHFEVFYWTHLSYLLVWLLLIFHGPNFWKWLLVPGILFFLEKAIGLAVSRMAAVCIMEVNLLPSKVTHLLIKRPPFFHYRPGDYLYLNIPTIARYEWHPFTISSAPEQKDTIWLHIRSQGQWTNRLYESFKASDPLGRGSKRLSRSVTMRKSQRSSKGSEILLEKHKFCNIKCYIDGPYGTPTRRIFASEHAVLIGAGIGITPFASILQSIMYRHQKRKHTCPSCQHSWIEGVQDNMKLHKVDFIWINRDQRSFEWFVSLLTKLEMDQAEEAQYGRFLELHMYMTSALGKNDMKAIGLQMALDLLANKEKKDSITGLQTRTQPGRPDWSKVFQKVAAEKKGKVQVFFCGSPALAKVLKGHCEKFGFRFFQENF
# Chain of NADPH oxidase 2 (Homo sapiens) (P04839 whole entry, looked up): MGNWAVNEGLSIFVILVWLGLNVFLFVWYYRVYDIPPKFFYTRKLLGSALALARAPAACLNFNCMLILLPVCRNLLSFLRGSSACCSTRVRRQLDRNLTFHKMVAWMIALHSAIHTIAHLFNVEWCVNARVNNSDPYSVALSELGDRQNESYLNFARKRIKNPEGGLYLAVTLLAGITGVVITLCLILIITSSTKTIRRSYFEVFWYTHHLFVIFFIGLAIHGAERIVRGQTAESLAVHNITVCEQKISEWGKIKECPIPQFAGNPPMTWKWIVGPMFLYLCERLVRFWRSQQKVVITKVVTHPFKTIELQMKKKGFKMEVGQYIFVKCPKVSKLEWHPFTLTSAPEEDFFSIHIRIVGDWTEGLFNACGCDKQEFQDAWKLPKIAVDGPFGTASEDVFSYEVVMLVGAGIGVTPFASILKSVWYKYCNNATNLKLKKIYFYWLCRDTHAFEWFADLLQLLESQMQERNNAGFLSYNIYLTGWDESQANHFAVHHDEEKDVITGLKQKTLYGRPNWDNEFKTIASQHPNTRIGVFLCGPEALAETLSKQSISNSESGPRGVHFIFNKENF
# Chain of Torsin-1A (Homo sapiens) (O14656 whole entry, looked up): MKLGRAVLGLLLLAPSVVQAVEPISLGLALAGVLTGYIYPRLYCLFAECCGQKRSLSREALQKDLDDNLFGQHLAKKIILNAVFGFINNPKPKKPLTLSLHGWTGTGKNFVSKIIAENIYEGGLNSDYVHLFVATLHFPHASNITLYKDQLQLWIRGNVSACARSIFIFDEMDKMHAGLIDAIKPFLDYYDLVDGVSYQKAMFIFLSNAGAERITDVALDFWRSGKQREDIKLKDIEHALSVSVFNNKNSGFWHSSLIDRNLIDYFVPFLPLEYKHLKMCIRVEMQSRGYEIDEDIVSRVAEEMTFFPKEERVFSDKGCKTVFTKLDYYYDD
# Chain of NADPH oxidase 4 (Homo sapiens) (Q9NPH5 whole entry, looked up): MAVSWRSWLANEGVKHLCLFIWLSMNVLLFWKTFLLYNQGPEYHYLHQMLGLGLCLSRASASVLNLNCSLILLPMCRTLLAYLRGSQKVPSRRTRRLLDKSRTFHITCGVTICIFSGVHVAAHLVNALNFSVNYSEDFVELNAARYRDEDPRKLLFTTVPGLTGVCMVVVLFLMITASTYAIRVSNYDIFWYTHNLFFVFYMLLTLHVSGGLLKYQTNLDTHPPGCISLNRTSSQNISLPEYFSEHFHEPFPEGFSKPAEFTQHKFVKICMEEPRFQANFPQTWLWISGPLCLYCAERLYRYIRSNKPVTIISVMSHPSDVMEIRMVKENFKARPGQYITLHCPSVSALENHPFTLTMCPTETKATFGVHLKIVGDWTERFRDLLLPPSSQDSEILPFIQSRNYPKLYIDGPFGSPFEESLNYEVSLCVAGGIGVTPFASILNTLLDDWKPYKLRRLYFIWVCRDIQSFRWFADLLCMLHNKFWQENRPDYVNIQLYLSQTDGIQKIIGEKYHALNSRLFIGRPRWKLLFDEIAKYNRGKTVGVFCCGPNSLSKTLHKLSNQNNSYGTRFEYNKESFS
# Chain of Streptavidin (Streptomyces avidinii) (P22629 whole entry, looked up): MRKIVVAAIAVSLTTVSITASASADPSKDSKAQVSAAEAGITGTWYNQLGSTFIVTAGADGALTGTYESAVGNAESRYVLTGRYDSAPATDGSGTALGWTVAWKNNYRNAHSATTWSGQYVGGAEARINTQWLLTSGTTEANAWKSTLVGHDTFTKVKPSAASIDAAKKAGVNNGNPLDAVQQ
Compound,composite z-score [1],z-score [2],z-score [3],z-score [4],z-score [5],composite z-score [6],composite z-score [7],composite z-score (Torsin-1A (Homo sapiens) [8]),composite z-score (Torsin-1A (Homo sapiens) [9]),composite z-score [10],z-score [11],composite z-score [12],z-score [13],z-score [14],z-score [15],z-score [16],z-score [17],z-score [18],z-score [19],z-score [20]
COCCCNC(=O)[C@@]1(Cc2ccccc2CN=[N+]=[N-])N=C(c2ccc(OCCCO)cc2)O[C@H]1c1ccccc1,0.919,-4.74 (inactive),-0.688 (inactive),0.391 (inactive),0.145 (inactive),0.284,0.0872,0.821,1.26,-0.715,-0.314 (inactive),0.197,17.1 (active),2.76 (inactive),0.697 (inactive),1.16 (inactive),0.146,-1.79 (inactive),-0.298 (inactive),-1.54
COC(=O)[C@@]1(Cc2ccc(OC)cc2)[C@H]2c3cc(C(=O)N4CCCC4)n(Cc4c(-c5ccccc5)noc4C)c3C[C@H]2CN1C(=O)c1ccccc1,1.01,-3.29 (inactive),-0.452 (inactive),-0.185 (inactive),-0.531 (inactive),0.945,0.659,1.27,0.776,-0.314,-0.615 (inactive),0.956,5.34 (inactive),1.25 (inactive),-0.749 (inactive),1.5 (inactive),0.406,0.428 (inactive),0.486 (inactive),2.59
COc1cc(OC)c(C(O)C2C=CC3C(=O)N(C)C(=O)C3N2NC(=O)OC(C)(C)C)cc1Br (stereo not given),0.326,0.558 (inactive),-0.224 (inactive),1.2 (inactive),0.922 (inactive),1.25,0.194,0.443,0.315,0.568,-0.36 (inactive),0.524,1.24 (inactive),1.18 (inactive),-0.285 (inactive),1.07 (inactive),-0.92,0.224 (inactive),-3.59 (inactive),0.576
C=C(/C(=C/C[C@@H](OC(C)=O)c1cccc(OCCO)c1)c1cc(C(=O)OC)ccc1OC)C(C)C,0.148,-1.38 (inactive),-0.251 (inactive),3.49 (inactive),0.32 (inactive),-0.19,-0.152,0.875,1.36,1.73,0.546 (inactive),0.0962,9.43 (active),1.6 (inactive),2.19 (inactive),0.75 (inactive),0.547,-2.08 (inactive),-1.07 (inactive),-2.17
COCCOC(=O)N1C(=O)[C@@]2(c3cc(C#Cc4ccc(OC)cc4)ccc31)[C@H](c1ccccc1OCCO)N1[C@H](c3ccccc3)[C@H](c3ccccc3)OC(=O)[C@H]1[C@@H]2C(=O)N1CCCCCCC1,1.28,-4.35 (inactive),-2.23 (inactive),-1.42 (inactive),-0.693 (inactive),2.64,1.56,2.72,2.09,2.04,2.97 (inactive),2.81,0.999 (inactive),0.57 (inactive),0.338 (inactive),-0.122 (inactive),1.99,-0.126 (inactive),0.201 (inactive),1.19
[N-]=[N+]=NCc1ccccc1[C@H]1OC(c2ccc(OCCCO)cc2)=N[C@@]1(CCS(=O)(=O)c1ccccc1)C(=O)N1CCCCC1,0.526,-1.56 (inactive),-0.705 (inactive),0.0219 (inactive),-0.709 (inactive),1.72,0.211,0.827,1.28,0.155,-0.193 (inactive),0.666,25.6 (active),9.69 (active),3.2 (inactive),1.5 (inactive),0.515,0.0197 (inactive),1.56 (inactive),1.63
O=C(NCC(F)(F)F)[C@@H]1c2ccccc2C(=O)N(Cc2ccc(OC(F)(F)F)cc2)[C@H]1c1ccc(CO)cc1,0.119,-2.41 (inactive),-0.652 (inactive),0.531 (inactive),0.118 (inactive),-0.176,-0.0672,0.176,-0.0108,1.74,0.484 (inactive),-0.252,0.926 (inactive),-0.137 (inactive),1.44 (inactive),0.376 (inactive),-0.323,-0.759 (inactive),-0.889 (inactive),-0.263
CC1=C([C@H](O)CCc2ccccc2)[C@H](CO)[C@@H]2C(=O)N(C)C(=O)[C@@H]2C1,-0.124,-0.0547 (inactive),-0.518 (inactive),-0.321 (inactive),-0.33 (inactive),0.591,-0.218,0.285,0.0992,0.656,1.13 (inactive),0.184,4.81 (inactive),0.403 (inactive),-0.0722 (inactive),-0.0393 (inactive),-0.167,-1.36 (inactive),0.412 (inactive),0.0196
